Our source for the Potency and outcome values is PubChem BioAssay (Tox21).

Results filed as inconclusive are left out. Activity calls are given as the source filed them. Unless noted, calls come from the whole dose curve.

Experiment [1] can be described thus: qHTS assay to identify small molecule antagonists of the sonic hedgehog signaling (Shh) pathway (AID 1259369). Note: nearly all actives have a fitted effect of over 45% in size. Note: potency is the fitted concentration of half-maximal effect. The gist of the method:
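Screening used 3T3Gli1-Luc cells at 2,000 per well, compounds delivered in DMSO, and conditioned medium as agonist stimulus; plates incubated 24hr at 37 C and 5% CO2 before a 30min luciferase step.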
Background: In qHTS, concentration-response curves come from the screen itself.

Experiment [2] is described as follows: qHTS assay to identify small molecule agonists of the androgen receptor (AR) signaling pathway in the presence of an antagonist - cell viability counter screen (AID 1259379; active = well fitted curve in the direction sought with a large enough effect in the repeat runs; an effect the other way counts as inactive or inconclusive;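 note: MDA-kb2 human breast cancer cells carrying an MMTV luciferase reporter; series mostly up to about 92 µM; nearly all actives have a fitted effect of over 25% in size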). In short, it runs like this:
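In MDA-kb2 cells (human breast carcinoma, MMTV-luciferase), compounds at 15 concentrations plus 3.0uM nilutamide; 16 hr, 37C, 0% CO2; CellTiter-Fluor fluorescence read for viability.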

The nature of experiment [3]: qHTS assay to identify small molecule agonists or antagonists of the thyroid stimulating hormone receptor (TSHR) signaling pathway - wild type cell line counter screen (AID 1259384). In short, it runs like this:
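Counter screen in untransfected Hek293: compounds (15-point titration, triplicate) plus phosphodiesterase inhibitor Ro20-1724 added after 18 h plating; 30 min RT. Intracellular cAMP via competitive d2/cryptate immunoassay, 1 h incubation.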

Experiment [4] has as its target Thyrotropin receptor (Homo sapiens) (UniProt P16473). The experiment is described as follows: qHTS assay to identify small molecule antagonists of the thyroid stimulating hormone receptor (TSHR) signaling pathway (AID 1259385). Note: nearly all actives have a fitted effect of over 20% in size. The gist of the method:
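Antagonist mode: compound-treated TSHR-expressing HEK293 cells were stimulated with 1.5 ng/mL TSH (final) in presence of Ro20-1724 for 30 min at RT. HTRF cAMP detection after 1 h; each compound tested at 15 concentrations, triplicate.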

The target in experiment [5] is Progesterone receptor (Homo sapiens) (UniProt P06401). The experiment is described as follows: qHTS assay to identify small molecule agonists of the progesterone receptor (PR) signaling pathway (AID 1346784). Note: nearly all actives have a fitted effect of over 30% in size. The gist of the method:
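Compounds were tested for PR agonism in HEK 293T cells bearing a beta-lactamase gene under UAS control. Treatment lasted 16 hr at 37C; signal came from fluorescence of a FRET substrate.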

The target is the same in experiment [6]. The experiment is described as follows: qHTS assay to identify small molecule antagonists of the progesterone receptor (PR) signaling pathway (AID 1346795; active = well fitted inhibition curve with a large enough effect in the signal ratio in the repeat runs, not every such curve was filed as active; the % refers to the signal ratio; note: potency is the fitted concentration of half-maximal effect). The gist of the method: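 In HEK293T cells bearing the PR-UAS-bla reporter, compound effects on promegestone-driven (1 nM) beta-lactamase expression are assessed after 16 hr using a fluorescent FRET substrate incubated 2 hr at room temperature.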

Experiment [7] can be described thus: qHTS assay to identify small molecule antagonists of the progesterone receptor (PR) signaling pathway - cell viability counter screen (AID 1346798; active = well fitted curve in the direction sought with a large enough effect in the repeat runs; an effect the other way counts as inactive or inconclusive; note: nearly all actives have a fitted effect of over 50% in size; note: potency is the fitted concentration of half-maximal effect). The gist of the method:
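Following a 4 hr attachment, PR-UAS-bla HEK293T cells in charcoal-stripped FBS medium were exposed to compounds with R5020 for 16 hr; CellTiter-Glo was added and luminescence read after 30 min at room temperature.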

Experiment [8] in a line: qHTS assay to identify small molecule antagonists of the TGF-beta/Smad signaling pathway - cell viability counter screen (AID 1346824; active = well fitted curve in the direction sought with a large enough effect in the repeat runs; an effect the other way counts as inactive or inconclusive; note: nearly all actives have a fitted effect of over 50% in size). The gist of the method:
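Cytotoxicity counter-screen run in the same wells as the beta-lactamase Smad reporter read: CellTiter-Glo luminescence after 30 min at room temperature. HEK 293T SBE-bla cells had 5 hr compound exposure at 37 C with TGF-beta1 (0.25 ng/mL stock).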

The nature of experiment [9]: qHTS assay to identify small molecule agonists of the TGF-beta/Smad signaling pathway - cell viability counter screen (AID 1346829; active = well fitted curve in the direction sought with a large enough effect in the repeat runs; an effect the other way counts as inactive or inconclusive; note: top concentration of the series differs between compounds; nearly all actives have a fitted effect of over 45% in size). In short, it runs like this: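 Cytotoxicity counter screen: CellTiter-Glo luminescence (30 min, room temperature) measured in the SBE-bla HEK 293T reporter wells after 5 hr compound treatment at 37 C and the 2 hr substrate step.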
The nature of experiment [10]: qHTS assay to identify small molecule agonists of the TGF-beta/Smad signaling pathway (AID 1346859; active = well fitted activation curve with a large enough effect in the signal ratio in the repeat runs, not every such curve was filed as active; the % refers to the signal ratio; note: series mostly up to about 77 µM). The gist of the method: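 Each well held 4,000 SBE-bla HEK 293T cells incubated overnight before compound addition; 5 hr later the cleavable FRET substrate went on for 2 hr at room temperature, and fluorescence was read at two emissions.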
The target of experiment [11] is Thyrotropin-releasing hormone receptor (Homo sapiens) (UniProt P34981). The experiment is described as follows: qHTS assay to identify small molecule antagonists of the thyrotropin-releasing hormone receptor (TRHR) signaling pathway (AID 1346877; active = well fitted inhibition curve with a large enough effect in the repeat runs, not every such curve was filed as active; note: series mostly up to about 51 µM). The gist of the method:
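In this cell-based calcium flux format, HEK293 cells expressing TRHR received test compound for 5 min before the agonist TRH (1 nM final). Dye loading lasted 2 h at 37 °C.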

For experiment [12] the target is unchanged. The experiment is described as follows: qHTS assay to identify small molecule agonists of the thyrotropin-releasing hormone receptor (TRHR) signaling pathway (AID 1346891). Note: series mostly up to about 58 µM. In short, it runs like this:
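Screening of agonists relied on calcium signalling in HEK293 cells expressing human TRHR: dye loading 2 h at 37 °C preceded compound addition and a 3-min fluorescence time course.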

For experiment [13], the target named is Estrogen receptor beta (Homo sapiens) (UniProt Q92731). The experiment is described as follows: qHTS assay to identify small molecule agonists of the estrogen receptor beta (ER-beta) signaling pathway (AID 1259377; active = well fitted activation curve with a large enough effect in the signal ratio in the repeat runs, not every such curve was filed as active; the % refers to the signal ratio). In short, it runs like this: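 Read-out: beta-lactamase FRET fluorescence. Cell line: ER-beta-UAS-bla HEK293T in 2% charcoal-stripped FBS. Exposure: 16 hr at 37C. Substrate step: 2 h at room temperature.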

The target is the same in experiment [14]. The experiment is described as follows: qHTS assay to identify small molecule antagonists of the estrogen receptor beta (ER-beta) signaling pathway (AID 1259378; active = well fitted inhibition curve with a large enough effect in the signal ratio in the repeat runs, not every such curve was filed as active; the % refers to the signal ratio). The gist of the method: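 Antagonist mode: compounds added to beta-lactamase reporter HEK293T ER-beta-UAS cells stimulated with E2 (1nM final), 16 hr at 37C. LiveBLAzer B/G FRET substrate, 2 hours room temperature, fluorescence read-out.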

Experiment [15] in a line: qHTS assay to identify small molecule agonists of the estrogen receptor beta (ER-beta) signaling pathway - cell viability counter screen (AID 1259380; active = well fitted curve in the direction sought with a large enough effect in the repeat runs; an effect the other way counts as inactive or inconclusive; note: nearly all actives have a fitted effect of over 30% in size; note: potency is the fitted concentration of half-maximal effect). In short, it runs like this: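 Viability of ER-beta-UAS-bla HEK293T cells was determined by CellTiter-Glo luminescence following 16 hr treatment with test compounds at 37C.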
Experiment [16] can be described thus: qHTS assay to identify small molecule antagonists of the estrogen receptor beta (ER-beta) signaling pathway - cell viability counter screen (AID 1259382; active = well fitted curve in the direction sought with a large enough effect in the repeat runs; an effect the other way counts as inactive or inconclusive; note: nearly all actives have a fitted effect of over 55% in size; note: potency is the fitted concentration of half-maximal effect). In short, it runs like this: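 Tox21 10K library tested in qHTS format on ER-beta-bla HEK293T cells stimulated with 1nM E2; 16 hr treatment at 37C. Same-well CellTiter-Glo luminescence served as the cell viability measure.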

Experiment [17] concerns the target Estrogen receptor (Homo sapiens) (UniProt P03372). The experiment is described as follows: qHTS assay to identify small molecule agonists of the estrogen receptor alpha (ER-alpha) signaling pathway in the presence of an antagonist (AID 1259383). Note: top concentration of the series differs between compounds; nearly all actives have a fitted effect of over 15% in size. The gist of the method:
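In VM7Luc4E2 cells, 4,000 per well, compounds at 15 concentrations were co-incubated 22hr at 37C with 10.0nM final ICI-182,780. Luminescence from the stably transfected 4×ERE-luciferase reporter was recorded 30min after ONE-Glo addition.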

Experiment [18] in a line: qHTS assay to identify small molecule agonists of the estrogen receptor alpha (ER-alpha) signaling pathway in the presence of an antagonist - cell viability counter screen (AID 1259386; active = well fitted curve in the direction sought with a large enough effect in the repeat runs; an effect the other way counts as inactive or inconclusive;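 note: cells exposed to compounds for 22 h at 37 °C before the viability read; nearly all actives have a fitted effect of over 30% in size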; note: potency is the fitted concentration of half-maximal effect). The gist of the method:
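Fluorescent CellTiter-Fluor viability signal from VM7Luc4E2 cells, with the reagent added during the final hour of a 22hr compound exposure at 37C in the presence of 10.0nM ICI-182,780.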

Experiment [19] can be described thus: qHTS assay to identify small molecule agonists of the progesterone receptor (PR) signaling pathway - cell viability counter screen (AID 1346799). Note: nearly all actives have a fitted effect of over 45% in size. Note: potency is the fitted concentration of half-maximal effect. In short, it runs like this: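 Here, 3,000 PR-UAS-bla HEK293T cells per well were treated with compounds for 16 hr after a 6 hr preincubation at 37C and 5% CO2; cell viability is the CellTiter-Glo luminescence signal.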

In experiment [20] the target is Androgen receptor (Homo sapiens) (UniProt P10275). The experiment is described as follows: qHTS assay to identify small molecule agonists of the androgen receptor (AR) signaling pathway in the presence of an antagonist (AID 1259381). Note: nearly all actives have a fitted effect of over 15% in size. The gist of the method: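 Here, 15-concentration compound series were pin-transferred onto MDA-kb2 MMTV-luciferase cells already dosed with nilutamide (3.0uM final). After 16hr at 37C, ONE-Glo was added and luminescence read 30min later at room temperature.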
Androgen receptor (Homo sapiens), sequence (P10275 whole entry, looked up): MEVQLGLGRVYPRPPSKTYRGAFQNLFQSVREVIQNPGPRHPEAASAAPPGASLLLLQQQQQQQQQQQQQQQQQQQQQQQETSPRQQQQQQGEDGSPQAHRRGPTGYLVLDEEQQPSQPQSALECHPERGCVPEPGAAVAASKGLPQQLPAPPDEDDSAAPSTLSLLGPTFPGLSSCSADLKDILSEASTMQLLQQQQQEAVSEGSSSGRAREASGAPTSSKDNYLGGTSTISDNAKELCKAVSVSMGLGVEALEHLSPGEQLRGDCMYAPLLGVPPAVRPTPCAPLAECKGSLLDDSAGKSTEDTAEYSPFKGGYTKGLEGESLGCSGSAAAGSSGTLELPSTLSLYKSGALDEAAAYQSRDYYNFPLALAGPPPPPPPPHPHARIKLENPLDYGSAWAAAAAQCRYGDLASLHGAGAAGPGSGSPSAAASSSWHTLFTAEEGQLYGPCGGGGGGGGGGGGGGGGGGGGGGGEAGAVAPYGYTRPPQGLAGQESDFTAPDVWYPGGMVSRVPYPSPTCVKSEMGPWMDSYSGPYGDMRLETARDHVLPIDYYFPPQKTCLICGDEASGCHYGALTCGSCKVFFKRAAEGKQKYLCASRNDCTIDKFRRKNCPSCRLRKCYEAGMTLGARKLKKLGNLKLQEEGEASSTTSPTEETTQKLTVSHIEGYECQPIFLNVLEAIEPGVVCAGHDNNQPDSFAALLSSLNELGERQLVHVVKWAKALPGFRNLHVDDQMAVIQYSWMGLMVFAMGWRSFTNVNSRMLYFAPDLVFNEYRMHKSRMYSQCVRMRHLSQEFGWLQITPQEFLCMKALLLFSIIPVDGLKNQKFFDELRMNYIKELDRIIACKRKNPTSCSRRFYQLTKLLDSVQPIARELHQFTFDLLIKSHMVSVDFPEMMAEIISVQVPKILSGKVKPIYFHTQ

Thyrotropin receptor (Homo sapiens), sequence (P16473 whole entry, looked up): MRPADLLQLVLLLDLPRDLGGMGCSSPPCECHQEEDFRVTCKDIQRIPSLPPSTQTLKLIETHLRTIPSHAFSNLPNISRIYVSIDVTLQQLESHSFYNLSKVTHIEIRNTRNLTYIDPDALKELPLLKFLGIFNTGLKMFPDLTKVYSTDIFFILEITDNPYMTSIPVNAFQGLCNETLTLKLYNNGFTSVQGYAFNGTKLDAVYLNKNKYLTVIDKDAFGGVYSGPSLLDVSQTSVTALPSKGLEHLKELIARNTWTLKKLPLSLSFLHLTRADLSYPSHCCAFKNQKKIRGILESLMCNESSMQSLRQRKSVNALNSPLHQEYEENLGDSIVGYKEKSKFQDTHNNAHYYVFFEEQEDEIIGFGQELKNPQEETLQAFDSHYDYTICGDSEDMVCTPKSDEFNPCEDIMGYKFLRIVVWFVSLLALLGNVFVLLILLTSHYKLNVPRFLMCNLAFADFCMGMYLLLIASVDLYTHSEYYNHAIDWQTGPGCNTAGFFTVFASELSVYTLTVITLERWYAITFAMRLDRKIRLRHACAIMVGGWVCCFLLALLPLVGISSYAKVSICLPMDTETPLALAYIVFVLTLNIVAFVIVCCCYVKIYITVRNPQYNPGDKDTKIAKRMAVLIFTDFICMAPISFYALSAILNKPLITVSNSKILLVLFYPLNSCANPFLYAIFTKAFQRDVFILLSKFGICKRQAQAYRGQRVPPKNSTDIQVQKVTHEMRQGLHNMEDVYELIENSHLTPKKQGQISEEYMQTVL
Estrogen receptor beta (Homo sapiens), sequence (Q92731 whole entry, looked up): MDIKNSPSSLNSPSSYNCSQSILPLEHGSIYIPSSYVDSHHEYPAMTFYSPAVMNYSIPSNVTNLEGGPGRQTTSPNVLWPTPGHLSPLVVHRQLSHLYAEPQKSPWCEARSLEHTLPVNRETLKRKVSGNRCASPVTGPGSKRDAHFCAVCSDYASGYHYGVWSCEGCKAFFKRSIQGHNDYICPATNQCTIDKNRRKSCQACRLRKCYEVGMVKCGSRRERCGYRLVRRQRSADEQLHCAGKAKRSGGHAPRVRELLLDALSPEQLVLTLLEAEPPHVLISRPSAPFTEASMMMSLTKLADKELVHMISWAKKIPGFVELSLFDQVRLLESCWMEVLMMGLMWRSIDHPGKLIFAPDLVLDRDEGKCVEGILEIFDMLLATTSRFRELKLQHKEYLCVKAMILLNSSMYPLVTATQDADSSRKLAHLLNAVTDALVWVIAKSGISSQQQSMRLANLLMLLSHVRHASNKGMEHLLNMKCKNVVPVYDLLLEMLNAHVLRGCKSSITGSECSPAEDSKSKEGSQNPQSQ
Progesterone receptor (Homo sapiens), sequence (P06401 whole entry, looked up): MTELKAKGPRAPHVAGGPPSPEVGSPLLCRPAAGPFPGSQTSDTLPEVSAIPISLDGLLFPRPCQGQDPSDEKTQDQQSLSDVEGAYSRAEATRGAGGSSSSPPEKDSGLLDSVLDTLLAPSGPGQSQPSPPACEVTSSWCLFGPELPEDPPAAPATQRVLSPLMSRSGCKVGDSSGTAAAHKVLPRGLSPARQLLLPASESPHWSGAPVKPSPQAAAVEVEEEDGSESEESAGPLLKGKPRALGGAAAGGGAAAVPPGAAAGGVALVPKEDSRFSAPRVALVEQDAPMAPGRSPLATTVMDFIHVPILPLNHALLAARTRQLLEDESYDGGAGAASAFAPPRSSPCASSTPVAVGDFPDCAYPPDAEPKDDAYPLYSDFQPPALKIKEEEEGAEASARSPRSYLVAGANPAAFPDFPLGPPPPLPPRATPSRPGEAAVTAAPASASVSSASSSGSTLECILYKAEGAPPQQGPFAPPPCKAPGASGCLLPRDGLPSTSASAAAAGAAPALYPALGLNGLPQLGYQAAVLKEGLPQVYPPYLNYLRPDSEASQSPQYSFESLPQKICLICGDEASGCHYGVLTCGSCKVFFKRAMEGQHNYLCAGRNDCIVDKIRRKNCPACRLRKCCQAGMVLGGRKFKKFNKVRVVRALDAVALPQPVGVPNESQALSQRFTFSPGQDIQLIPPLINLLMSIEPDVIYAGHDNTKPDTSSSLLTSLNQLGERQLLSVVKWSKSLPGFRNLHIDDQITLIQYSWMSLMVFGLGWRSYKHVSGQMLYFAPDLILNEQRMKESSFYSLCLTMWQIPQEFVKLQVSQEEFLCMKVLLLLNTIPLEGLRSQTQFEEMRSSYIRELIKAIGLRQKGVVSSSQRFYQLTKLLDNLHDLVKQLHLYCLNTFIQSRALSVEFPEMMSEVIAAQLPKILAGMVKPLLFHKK
Thyrotropin-releasing hormone receptor (Homo sapiens), sequence (P34981 whole entry, looked up): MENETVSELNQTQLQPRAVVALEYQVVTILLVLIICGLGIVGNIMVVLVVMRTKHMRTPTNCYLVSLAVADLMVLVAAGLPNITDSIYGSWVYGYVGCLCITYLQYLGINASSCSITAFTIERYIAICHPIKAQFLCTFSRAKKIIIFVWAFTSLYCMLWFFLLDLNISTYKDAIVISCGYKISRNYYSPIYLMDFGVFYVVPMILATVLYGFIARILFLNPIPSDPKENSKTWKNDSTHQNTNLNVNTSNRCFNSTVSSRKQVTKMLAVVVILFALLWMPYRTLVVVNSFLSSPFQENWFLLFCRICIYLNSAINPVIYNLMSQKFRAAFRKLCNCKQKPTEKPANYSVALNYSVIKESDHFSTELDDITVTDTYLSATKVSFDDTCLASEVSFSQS
Estrogen receptor (Homo sapiens), sequence (P03372 whole entry, looked up): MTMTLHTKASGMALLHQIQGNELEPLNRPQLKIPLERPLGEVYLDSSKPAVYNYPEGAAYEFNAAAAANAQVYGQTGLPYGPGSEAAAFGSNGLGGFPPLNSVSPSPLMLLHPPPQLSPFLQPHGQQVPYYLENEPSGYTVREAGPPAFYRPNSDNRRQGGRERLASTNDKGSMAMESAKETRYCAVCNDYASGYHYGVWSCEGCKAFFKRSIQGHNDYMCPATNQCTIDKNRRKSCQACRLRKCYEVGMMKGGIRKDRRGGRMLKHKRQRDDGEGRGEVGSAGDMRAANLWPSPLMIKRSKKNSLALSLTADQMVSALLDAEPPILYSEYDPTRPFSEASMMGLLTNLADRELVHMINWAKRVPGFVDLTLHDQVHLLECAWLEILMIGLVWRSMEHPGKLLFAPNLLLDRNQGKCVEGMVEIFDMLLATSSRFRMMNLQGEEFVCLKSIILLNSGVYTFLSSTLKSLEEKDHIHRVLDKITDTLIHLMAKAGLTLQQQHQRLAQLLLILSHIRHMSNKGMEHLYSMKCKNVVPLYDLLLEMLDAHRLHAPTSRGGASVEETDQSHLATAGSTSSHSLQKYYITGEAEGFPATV

With `Cc1cccc(O)c1N`, the Potency was 15.5 µM (active) in experiment [1] and 30.9 µM (active) in [6]. For the same compound, the Potency entry in experiment [2], in [4], in experiment [5], in experiment [7], in [8] and in experiment [9] was “inactive” each time. The Potency entry in [10] and in [12] was “inactive” in each case. Besides, the result in [3] and in experiment [11] was inactive.

As for `CC(C)=CC(=O)C=C(C)C`, the Potency entry in [13], in experiment [14], in experiment [2], in [15], in experiment [16] and in experiment [17] was “inactive” throughout. Also, the Potency entry in [4], in experiment [18], in experiment [5], in experiment [6], in experiment [19] and in experiment [8] was “inactive” each time. The Potency result in experiment [9], in [10] and in experiment [12] was “inactive” throughout. Also, the compound was called inactive in experiment [3] and in experiment [11].

On to `CC(=O)NC1(c2cccc(F)c2)CCN(CC[C@@]2(c3ccc(Cl)c(Cl)c3)CN(c3ccccc3)C(=O)CO2)CC1`, for which the Potency in experiment [1] is 24.4 µM (active); in experiment [15], 24.4 µM (active); in experiment [16] it was 21.7 µM (active); in [6], 48.7 µM (active); in [7] it was 38.7 µM (active); in experiment [19], 21.7 µM (active). Moreover, the Potency result in [17], in experiment [18], in [8] and in experiment [12] was “inactive” in each case. Moreover, the outcome in [3] and in experiment [11] was inactive.

On to `O=C1c2ccccc2C(=O)C1(O)O`, for which the Potency in experiment [1] is 15.4 µM (active). For the same compound, the Potency entry in experiment [2], in experiment [16], in experiment [17], in experiment [5], in [6] and in experiment [7] was “inactive” in each case. In addition, the Potency entry in experiment [19] and in [12] was “inactive” each time. The outcome in experiment [3] and in [11] was inactive.

With `C=CCc1ccccc1OCC(O)CNC(C)C` (configuration not stated), the Potency result in experiment [1], in experiment [2], in experiment [20], in [16], in experiment [4] and in experiment [18] was “inactive” each time. For the same compound, the Potency entry in experiment [5], in experiment [6], in experiment [7], in experiment [8], in experiment [9] and in [10] was “inactive” throughout. Moreover, in [12], the Potency result was “inactive”. For the same compound, the outcome in experiment [11] was inactive.

In the case of `C1C[C@@H]2[C@H]3CC[C@H](C3)[C@@H]2C1`, the Potency entry in experiment [1], in experiment [2], in experiment [16], in experiment [17], in experiment [4] and in [18] was “inactive” throughout. Moreover, the Potency result in [5], in experiment [6], in [7], in experiment [19], in experiment [8] and in experiment [10] was “inactive” each time. Moreover, the Potency entry in experiment [12] was “inactive”. For the same compound, the compound was classed as inactive in experiment [11].

Regarding `CCC(=O)OC`, the Potency entry in experiment [13], in experiment [14], in experiment [2], in [15], in experiment [20] and in experiment [16] was “inactive” throughout. Also, the Potency entry in [17], in [4], in [18], in experiment [5], in experiment [6] and in [7] was “inactive” each time. In addition, the Potency result in [19], in experiment [8], in [9], in experiment [10] and in [12] was “inactive” in each case. Moreover, the outcome in experiment [3] and in experiment [11] was inactive.

On to `CN1CCCC(n2nc(Cc3ccc(Cl)cc3)c3ccccc3c2=O)CC1` (configuration not stated), for which the Potency in [1] was 2.66 µM (active); in experiment [15] it was 26.6 µM (active); in experiment [18], 11.9 µM (active); in experiment [7], 26.6 µM (active); in experiment [19], 13.3 µM (active). Besides, the Potency result in [17], in experiment [5], in experiment [8], in [9], in [10] and in [12] was “inactive” throughout. Moreover, the compound was called inactive in [3] and in experiment [11].

Regarding `COc1ccccc1Oc1c(NS(=O)(=O)c2ccc(C(C)(C)C)cc2)nc(-c2ncccn2)nc1OCCO`, in experiment [1], the Potency is 15 µM (active). Besides, the Potency result in [2], in experiment [16], in [17], in experiment [4], in experiment [18] and in [5] was “inactive” throughout. Besides, the Potency result in experiment [7], in [19], in experiment [8], in experiment [9], in experiment [10] and in experiment [12] was “inactive” throughout. For the same compound, the call in experiment [3] and in experiment [11] was inactive.
